Data as given in ChEMBL document CHEMBL3433997, “St. Jude Leishmania screening dataset” (2016).

Legend:
Type in all cases: functional
[1] = biological target: Solute carrier family 2, facilitated glucose transporter member 1 (Homo sapiens) (UniProt P11166); test: ST_JUDE_LEISH: Cytotoxicity at 2uM final concentration against transgenic Leishmania Mexicana promastigotes LmGLUT1 that are glucose transport deficient and complemented with the human glucose transporter GLUT1. Activity is measured by DNA content using SYBR green in vitro
[2] = biological target: Hexose transporter 1 (Plasmodium falciparum) (UniProt O97467); test: ST_JUDE_LEISH: Cytotoxicity at 2uM final concentration against transgenic Leishmania Mexicana promastigotes LmPfHT that are glucose transport deficient and complemented with the Plasmodium falciparum hexose transporter. Activity is measured by DNA content using SYBR green in vitro
[3] = biological target: Glucose transporter (Leishmania mexicana) (UniProt O61059); test: ST_JUDE_LEISH: Cytotoxicity at 2uM final concentration against transgenic Leishmania Mexicana promastigotes LmGT2 that are glucose transport deficient and complemented with the L. Mexicana glucose transporter 2. Activity is measured by DNA content using SYBR green in vitro

Solute carrier family 2, facilitated glucose transporter member 1 (Homo sapiens), sequence (P11166 whole entry): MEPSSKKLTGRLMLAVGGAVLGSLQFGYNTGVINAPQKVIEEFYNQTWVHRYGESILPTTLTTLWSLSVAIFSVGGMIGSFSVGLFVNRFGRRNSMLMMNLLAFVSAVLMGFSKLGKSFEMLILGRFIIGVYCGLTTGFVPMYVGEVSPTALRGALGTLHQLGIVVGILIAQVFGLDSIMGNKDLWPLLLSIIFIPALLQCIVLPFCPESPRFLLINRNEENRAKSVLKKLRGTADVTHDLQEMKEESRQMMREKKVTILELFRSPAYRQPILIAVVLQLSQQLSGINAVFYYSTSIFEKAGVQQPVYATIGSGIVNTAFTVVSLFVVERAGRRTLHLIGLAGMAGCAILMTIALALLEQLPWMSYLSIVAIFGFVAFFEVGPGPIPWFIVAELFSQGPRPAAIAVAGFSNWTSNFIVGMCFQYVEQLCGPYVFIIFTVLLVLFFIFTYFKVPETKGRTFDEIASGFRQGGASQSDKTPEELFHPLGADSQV

| SMILES | inhibition [1] | inhibition [2] | inhibition [3] |
| --- | --- | --- | --- |
| Cc1ccc(Nc2nc(N)c3ccccc3n2)cc1 | 22% | 17.5% | 4.74% |
| COC(=O)c1cccc(CNCc2ccc(-c3ccc(-c4nc5cc(F)ccc5[nH]4)s3)cc2)c1 | 2.57% | 0.36% | 1.42% |
| CO/C(=C\C=C\c1cc2cc(Cl)c(Cl)cc2[nH]1)C(=O)NCCCN1CCN(c2ccc(OC)cc2)CC1 | 2.11% | 2.47% | 1.28% |
| COc1cccc(NC(=O)c2ccc(NCCCN3CCC(C)CC3)c([N+](=O)[O-])c2)c1 | 76.1% | 41.7% | 12.8% |
| O=C(NC(c1ccccc1)c1ccccc1)C(c1cc2ccccc2o1)N1CCN(C(c2ccccc2)c2ccccc2)CC1 (stereo unspecified) | 4.42% | 2.92% | 0.24% |
| CCC(Cc1ccccc1)c1cc(O)c(Cc2ccc(-c3ccccc3)cc2)c(=O)o1 (stereo unspecified) | 2.42% | 2.07% | 0.95% |
| Cc1ccc(C)c2sc(N(CCCn3ccnc3)C(=O)c3ccco3)nc12 | 4.42% | 5.62% | 5.23% |
| CN(c1ccc(NC(=O)Nc2cc(C(F)(F)F)ccc2F)cc1)c1ccnc(NCCN2CCOCC2)n1 | 7.88% | 18.5% | 0.14% |
| CCCNCc1ccc(-c2ccc(CN(CCOC)C(=O)CC3CCCC3=O)cc2)nc1 (stereo unspecified) | 0.55% | 0.07% | -9.43% |
| Cc1ccc(-c2ccc(Cl)cc2Oc2cnc(N)nc2N)o1 | 1.95% | 2.44% | 0.26% |
| CS(=O)(=O)CCN(CCS(C)(=O)=O)Cc1ccc(-c2ccc3ncnc(Nc4ccc(OCc5cccc(F)c5)c(Cl)c4)c3c2)o1 | 2% | 2.02% | 2.35% |
| Cn1cncc1C(=O)NC1CCN(c2ccnc(Nc3ccc(F)cc3)n2)C1 (stereo unspecified) | 0.07% | -0.1% | 0.61% |
| CCc1cn2c3c(cc(C(=O)N[C@@H](Cc4ccccc4)[C@H](O)CNCc4ccccc4)cc13)N(C)S(=O)(=O)CC2 | -0.83% | -0.74% | 0.13% |
| CCCN(Cc1nnc(-c2ccco2)o1)C(=O)C1CCN(c2ncc(C(F)(F)F)cc2Cl)CC1 | 11.4% | 10.2% | 10.8% |
| CN(C)c1ccc(C=Cc2nc(=O)c3ccccc3o2)cc1 | 1.38% | 3.22% | 0.74% |
| Cc1nc2nc(N)nc(N)c2c(C)c1Cc1ccc(C(F)(F)F)cc1 | 32.9% | 38.8% | 28.9% |
| Cc1ccc2[nH]cc(/C=C/C(=O)NC3CCC(CCN4CCc5ccc(C#N)cc5CC4)CC3)c2c1 (stereo unspecified) | 0.83% | 4.1% | -2.82% |
| Cc1cccc2nc(-c3cccc(-c4ccc(NC(=O)c5ccncc5)cc4)c3)[nH]c12 | 2.81% | 2.24% | 2% |
| CCN(CCCN1CCCCC1)c1cc(C)nc(Nc2cc(Cl)cc(Cl)c2)n1 | 0.93% | 2.39% | 1.01% |

| SMILES | inhibition [1] | inhibition [2] | inhibition [3] |
| --- | --- | --- | --- |
| COc1ccc(-c2ccnc(-c3cccc(-c4ccccn4)n3)c2)cc1 | 7.03% | 24.9% | 2.98% |
| O=C(/C=C/c1ccc(Cl)c(Cl)c1)NCCCCCN1CCC(NC(=O)c2cccc(Cl)c2)CC1 | 9.72% | 10.2% | 7.71% |
| O=C(Nc1ccc(-c2nc3ccccc3[nH]2)cc1)c1ccc(S(=O)(=O)N2CCCCC2)cc1 | 3.08% | 4.17% | 0.68% |
| Cc1cccn2c(=O)c3cc(C(=O)NCc4cccnc4)c(=N)n(CCc4ccccc4)c3nc12 | 3.35% | 4.08% | 1.6% |
| Cc1cccc2nc(-c3ccc(-c4cccc(NC(=O)c5cncn5C)c4)cc3)[nH]c12 | 5.73% | 5.37% | 5.41% |
| CN(C)c1ccc(CN2CCC(NC(=O)c3ccc(-c4ccc(N(C)C)cc4)s3)CC2)cc1 | 1.4% | -0.22% | -0.4% |
| COc1cc2nc(N(C)CC3COc4ccccc4O3)nc(N)c2cc1OC (stereo unspecified) | 3.64% | 1.69% | -0.97% |
| FC(F)(F)c1ccc2c(NN=Cc3cccc(Cl)c3)ccnc2c1 | 5.93% | 5.5% | 3.57% |
| CCNCc1ccc(-c2cccc(-c3nc4ccccc4[nH]3)c2)cc1 | 1.09% | 1.16% | 3.49% |
| Cc1ccccc1C1CCN(C2CCC(NC(=O)/C=C/c3cccc(F)c3)CC2)CC1 (stereo unspecified) | 6.96% | 8.22% | 7.51% |
| CCc1cc(I)c2c(c1)C(NCCCNc1cc(=O)c3ccccc3[nH]1)CCN2 (stereo unspecified) | 2.28% | 4.39% | 1.86% |
| CC(C)(C)NC(=O)C(c1ccc(F)cc1)N(C(=O)c1ccc(CN2CCOCC2)o1)c1ccc(C2CCCCC2)cc1 (stereo unspecified) | 2.43% | 2.31% | 0.51% |
| CC(=O)Nc1ccc(C(=O)Nc2ccc(-c3csc(-c4nc5ccccc5[nH]4)c3)cc2)cn1 | 1.44% | 1.57% | 0.75% |
| N=C(N)NC(=O)Nc1ccc(Cl)c([N+](=O)[O-])c1 | 0.49% | 0.63% | 0.37% |
| CC(C)CCNCc1ccc(OCc2cccc(C(=O)Nc3ccccc3)c2)c(I)c1 | 3.34% | 3.14% | 1.47% |
| O=C(Nc1ccc(OC2CCN(Cc3ccsc3)C2)c(Cl)c1)c1cccs1 (stereo unspecified) | 2.98% | 3.61% | 2.52% |
| CCOc1cc(C)ccc1NC1CCN(CCCCNC(=O)c2ccc(NC(=O)c3ccc(Cl)cc3)cc2)CC1 | -0.53% | 1.56% | 1.89% |
| C[C@@H](CC1CCCCC1)OC(=O)N(C)[C@H]1CCN(C#N)C1 | 14% | 8.54% | 8.86% |
